# High-throughput results from PubChem BioAssay.
# BRCA1 expr act: activators of BRCA1 expression | MCF7-BRCA1-FFLuc reporter, luminescence, 48 h; response scale: scaled: vehicle 0%, 10 µM genistein 100% | Potency, µM (top dose mostly 46.1 µM), without a hit: at the top dose activation, actives largely listed as activators | 380,000 compounds, 1.1% hits; also: potency is read from the fitted curve at half-maximal effect; nearly all actives have a fitted effect of over 80% in size
#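 Activators of BRCA1 expression were detected as increased firefly luciferase luminescence in engineered MCF7 cells after 48 h compound incubation. Signals were scaled to genistein 10 microM as full activation.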
# RGS4 inh: human RGS4 inhibition | Potency, µM (series often up to 114 µM), inactives show at the top dose activity change, negative = inhibition, most hits filed as inhibitors | Transcreener GDP fluorescence polarization, RGS4-accelerated GTP hydrolysis | AID 504845 | 390,000 compounds, 0.039% hits | P49798; also: potency is read from the fitted curve at half-maximal effect; % is scaled to controls: 0 for no effect and ±100 for the full control effect; nearly all actives have a fitted effect of over 75% in size
# Target sequence (P49798 whole entry, looked up): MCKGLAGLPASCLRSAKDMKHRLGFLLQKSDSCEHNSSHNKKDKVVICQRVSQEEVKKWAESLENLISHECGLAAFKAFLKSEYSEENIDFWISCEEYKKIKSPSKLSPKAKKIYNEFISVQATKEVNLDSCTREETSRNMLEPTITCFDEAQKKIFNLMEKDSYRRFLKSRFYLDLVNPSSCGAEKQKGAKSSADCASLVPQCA
#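 MLSMR compounds (23 nl, pin-transferred) preincubated 10 min at room temperature with a 500nM (2x) first reagent, then RGS4 at 900nM (2x) plus Transcreener GDP mix added; fluorescence polarization (620/688 nm) read before and after 90 min at 30 °C.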
# D3 antag: blocks the human D3 dopamine receptor | P35462 | D3R cells, DiscoveRx beta-arrestin luminescence, antagonist mode; stronger effect = lower value | max response, negative = inhibition, % | 360,000 compounds, 2.5% hits; in the data active = max response below about -50%; inconclusive = no clear call, values can overlap the other calls; also: % is scaled to controls: 0 for no effect and ±100 for the full control effect
#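 Cells plated overnight at 1500 cells/well, then exposed to library compounds with dopamine controls for 90 minutes at 37 degrees C. DiscoveRx reagent added for 30–60 minutes at room temperature; luminescence read, quantitative HTS format.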
# PTHR1 agonist: activates the human parathyroid hormone receptor PTHR1; Q03431; HEK293 GP2 PTHR1 cells, GloSensor cAMP luminescence, 1 h; Potency, µM (top dose mostly 115 µM), inactives show at the top dose activation, hits mostly activators; 410,000 compounds, 0.075% hits; AID 743266; also: potency is read from the fitted curve at half-maximal effect; nearly all actives have a fitted effect of over 55% in size
#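 HEK-293-derived GP2 cells expressing PTHR1 and a GloSensor cAMP reporter, 3,000/well, plated overnight, given luciferin plus IBMX (each 0.5 mM as added) for 1 h at 37 °C, then compound for 1 h at 37 °C. Luminescence was read after 15 min at room temperature.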
# B2AR arrestin: beta2AR (human) beta-arrestin recruitment activity | AID 492947 | beta-arrestin recruitment to beta2AR, cell-based reporter | 330,000 compounds, 0.02% hits | P07550 | Potency, µM (highest dose often 46.1 µM), without a hit: top-dose activation, actives largely listed as activators;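 also: potency is read from the fitted curve at half-maximal effect; 0% = DMSO controls and full agonism = EC100 isoproterenol or metaproterenol; nearly all actives have a fitted effect of over 65% in size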
# DRD3 agonist: activates the human D3 dopamine receptor | max activation, % | AID 652048 | D3R DiscoveRx beta-arrestin cells, luminescence, 90 min | 410,000 compounds, 0.58% hits; in the data active = max activation above about 30%; also: 0% is about no effect
#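 Agonist mode: compounds and dopamine controls were applied to plated cells for 90 min at 37 degrees C after an overnight attachment at 1500 cells/well. Luminescent read-out followed 30 - 60 minutes at room temperature with DiscoveRx detection reagent.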
# Starred values were filed as active, the others as inactive; i = inactive; ? = inconclusive; nt = no result shown; [ ] = remark or other dose. Only some compounds are listed: those with a hit (about 3.7% of all), similar ones and a draw of the others. Unless noted, calls follow the shape of the dose curve; as a rule, active = well fitted curve in the direction sought with a large enough effect; inconclusive = small, poorly fitted or top-dose-only effect, or another doubt; inactive = no such curve, though single readings can be large; an effect the other way counts as inactive or inconclusive.
SMILES,BRCA1 expr act,RGS4 inh,D3 antag,PTHR1 agonist,B2AR arrestin,DRD3 agonist
CNCC/C=C1/c2ccccc2CSc2ccccc21,-33%,-5%,-81*,i,0%,0
CC(C)C[C@@H](CO)N(Cc1ccccc1)S(=O)(=O)N(Cc1ccccc1)[C@@H](CO)CC(C)C,-91%,12%,123,-24%,0%,-16
Cc1ccc(Nc2c(-c3ccc(C)cc3)nc3ccc(C)cn23)cc1,nt,17%,nt,-19%,nt,-16
C=CC[n+]1c(-c2ccc(C)cc2)csc1Nc1c(C)n(C)n(-c2ccccc2)c1=O,-10%,-30%,-17,-14%,0%,-11
Cc1ccc(S(=O)(=O)Oc2ccccc2)cc1,14%,-3%,13,i,nt,-8
CC(C)OCCCN(C)C1CCN(S(=O)(=O)c2ccc(-c3cc(C(F)(F)F)no3)s2)CC1,-26%,-26%,-84*,i,0%,-8
CN(C)S(=O)(=O)c1ccc(C(=O)Nc2ccccn2)cc1,14µM*,10%,10,i,0%,0
CN(C)c1ccc(/C=C/c2ccnc3ccc(I)cc23)cc1,9%,nt,nt,nt,nt,nt
Cc1sc(NC(=O)C2CCCCC2)c(C#N)c1-c1ccccc1,7.1µM*,-23%,4,i,-1%,22
Cc1cc(OCC(=O)NC2CCN(Cc3ccccc3)CC2)c2c(C)cc(=O)oc2c1,-5%,2%[11.4 µM],-63*,-11%,0%,-20
Cc1ccc(NC(=O)CSc2nc3ccccc3nc2Cc2ccccc2)c(Cl)c1,6%,27%,nt,-11%,nt,4
COc1ccc(CNCCCSc2ncccn2)cc1OC,5%,-2%,-65*,i,0%,-9
COc1ccc([N+](=O)[O-])cc1NC(=S)NC(NC(=O)C(c1ccccc1)c1ccccc1)C(Cl)(Cl)Cl (stereo not drawn),-87%,-21%,-80*,-22%[57.5 µM],-1%,-18
Oc1ccc(/C=N/Nc2ccc(C(F)(F)F)cn2)c(O)c1,nt,nt,nt,nt,-1%,nt
Cc1ccc(NC(=O)Cn2c(-c3cncs3)nc3ccccc32)c(Br)c1,nt,-21%,nt,-6%,nt,1
CC1(C(=O)NS(=O)(=O)c2cccc(Cl)c2)CCN1C(=O)CC1CC1 (stereo not drawn),13%,nt,0,-11%,nt,52*
N/C(=N\OC(=O)COc1ccc2ccccc2c1Br)c1ccncc1,nt,nt,nt,nt,-1%,nt
O=C(Nc1sc2c(c1C(=O)O)CCCC2)c1cccc(Cl)c1,11µM*,7%,-21,-69%,0%,-4
COC(=O)Cn1c(CCS(=O)(=O)c2ccc(C)cc2)nc2ccccc21,0%,9%,-101*,i,0%,0
C=CCn1c(=S)[nH]c2cc(C(=O)NCCc3ccc(S(N)(=O)=O)cc3)ccc2c1=O,-23%,7%,0,i,0%,1
O=C(NCCc1ccccc1)C(=O)NC1CCCCC1,4µM*,6%,16,22%,0%,2
CCOC(=O)c1cc2cc(OC)ccc2n1C1CCN(CCc2ccccc2)CC1,2%,nt,-109*,12%,nt,-8
CCOC(=O)C1Cc2ccccc2CN1 (stereo not drawn),6%,25%,-66*,-19%[57.5 µM],0%,-17
O=C(CCNC(=O)C1CCN(S(=O)(=O)c2ccccc2)CC1)NCc1cccnc1,6%,nt,1,-18%,nt,-1
CCCc1cc(-c2n[nH]c(C)c2-c2ccc(C(=O)OCC)o2)c(O)cc1O,-36%,16%,-27,-1%[57.5 µM],-1%,35*
N#Cc1ccccc1OCCCNC1CCCC1,16%,-8%,-80*,i,0%,-4
COc1cc(C2C(C(=O)c3ccc(C)o3)=C(O)C(=O)N2Cc2ccccc2)ccc1O (stereo not drawn),-2%,10%,-22,-5%,0%,-5
